# Assays:
# Assay in all cases: DAPPL (digital affinity profiling via proximity ligation, sequencing); 10 mM Tris-HCl pH 7.5, 50 mM NaCl, 1 mM DTT, 4% glycerol, room temperature, 30 min; GST-TFs on glutathione beads, 16-mer random dsDNA library, 0.1% formaldehyde crosslink after washing; high values mean tight binding
# FLI1 = biological target: T1, FLI1 (Homo sapiens, UniProt Q01543 1-452); conditions: protein: recombinant; tags: N-terminal GST; dsDNA, one strand shown
# T1 sequence: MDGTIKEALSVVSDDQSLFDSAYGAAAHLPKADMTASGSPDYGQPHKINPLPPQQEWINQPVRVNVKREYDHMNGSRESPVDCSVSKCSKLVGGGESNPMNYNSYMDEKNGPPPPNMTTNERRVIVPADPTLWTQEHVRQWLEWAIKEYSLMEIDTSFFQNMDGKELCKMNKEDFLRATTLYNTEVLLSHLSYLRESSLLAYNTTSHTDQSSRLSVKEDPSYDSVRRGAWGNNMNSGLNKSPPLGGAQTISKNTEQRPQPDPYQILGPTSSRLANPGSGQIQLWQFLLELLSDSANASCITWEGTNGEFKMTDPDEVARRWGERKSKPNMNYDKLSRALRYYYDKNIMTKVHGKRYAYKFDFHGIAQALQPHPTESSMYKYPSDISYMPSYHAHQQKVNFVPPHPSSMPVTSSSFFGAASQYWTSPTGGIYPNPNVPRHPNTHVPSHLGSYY
# How it was run: (§1)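 GST fusions of human transcription factors were expressed in yeast and captured with glutathione beads. Once given DNA barcodes and pooled alongside a tag-only sample, they were incubated for 30 min at room temperature with 200 nmole of a random double-stranded 16-mer DNA library in Tris/NaCl/DTT/glycerol buffer, then washed, crosslinked (0.1% formaldehyde), proximity-ligated, PCR-amplified and sequenced on an Illumina NextSeq500. The binding signal of each hexamer is its read frequency for a factor divided by its frequency for the tag-only sample.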
# ELK1 = biological target: T2, ELK1 (Homo sapiens, UniProt P19419 1-428); conditions: protein: recombinant; tags: N-terminal GST; dsDNA, one strand shown
# T2 sequence: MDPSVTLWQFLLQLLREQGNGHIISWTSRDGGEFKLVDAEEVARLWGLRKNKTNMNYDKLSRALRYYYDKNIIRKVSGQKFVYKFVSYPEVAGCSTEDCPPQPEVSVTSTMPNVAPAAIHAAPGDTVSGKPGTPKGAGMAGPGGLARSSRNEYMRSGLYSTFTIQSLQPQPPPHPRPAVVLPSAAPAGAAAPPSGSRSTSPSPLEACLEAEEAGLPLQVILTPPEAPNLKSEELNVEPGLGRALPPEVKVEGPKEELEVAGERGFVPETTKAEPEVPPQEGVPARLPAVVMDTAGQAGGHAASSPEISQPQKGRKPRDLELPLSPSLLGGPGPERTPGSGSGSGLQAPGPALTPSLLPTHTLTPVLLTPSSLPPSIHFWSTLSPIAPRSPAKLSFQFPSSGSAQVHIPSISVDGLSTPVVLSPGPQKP
# How it was run: as §1
# GABPA = biological target: T3, GABPA (Homo sapiens, UniProt Q06546 1-454); conditions: protein: recombinant; tags: N-terminal GST; dsDNA, one strand shown
# T3 sequence: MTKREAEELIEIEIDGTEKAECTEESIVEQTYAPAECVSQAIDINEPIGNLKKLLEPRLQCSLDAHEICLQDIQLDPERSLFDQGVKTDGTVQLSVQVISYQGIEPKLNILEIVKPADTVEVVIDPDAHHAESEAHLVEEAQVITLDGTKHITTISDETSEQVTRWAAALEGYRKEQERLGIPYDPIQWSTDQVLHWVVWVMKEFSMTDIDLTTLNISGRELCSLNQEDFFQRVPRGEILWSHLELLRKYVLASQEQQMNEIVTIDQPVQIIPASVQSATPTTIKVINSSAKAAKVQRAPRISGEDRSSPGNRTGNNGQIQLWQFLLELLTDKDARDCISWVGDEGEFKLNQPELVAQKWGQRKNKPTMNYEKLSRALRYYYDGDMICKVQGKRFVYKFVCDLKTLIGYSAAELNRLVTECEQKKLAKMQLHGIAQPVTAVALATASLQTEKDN
# How it was run: as §1
# ERG = biological target: T4, ERG (Homo sapiens, UniProt P11308 1-479); conditions: protein: recombinant; tags: N-terminal GST; dsDNA, one strand shown
# T4 sequence: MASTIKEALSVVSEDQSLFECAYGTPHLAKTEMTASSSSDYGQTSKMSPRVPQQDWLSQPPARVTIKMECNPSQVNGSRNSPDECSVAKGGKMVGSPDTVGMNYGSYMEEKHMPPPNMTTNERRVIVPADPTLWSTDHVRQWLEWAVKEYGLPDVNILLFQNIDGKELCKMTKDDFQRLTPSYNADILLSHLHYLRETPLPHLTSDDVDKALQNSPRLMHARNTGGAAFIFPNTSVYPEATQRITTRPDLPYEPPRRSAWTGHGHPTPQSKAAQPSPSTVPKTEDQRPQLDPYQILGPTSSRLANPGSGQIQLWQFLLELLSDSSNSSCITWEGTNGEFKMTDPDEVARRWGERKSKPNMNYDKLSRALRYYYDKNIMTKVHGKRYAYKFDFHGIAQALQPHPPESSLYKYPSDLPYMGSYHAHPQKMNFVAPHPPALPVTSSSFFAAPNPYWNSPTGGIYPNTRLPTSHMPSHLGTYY
# How it was run: as §1
# ELF1 = ELF1 (Homo sapiens, UniProt P32519 1-619); conditions: protein: recombinant; tags: N-terminal GST; dsDNA, one strand shown
# Sequence of ELF1 (P32519 whole entry): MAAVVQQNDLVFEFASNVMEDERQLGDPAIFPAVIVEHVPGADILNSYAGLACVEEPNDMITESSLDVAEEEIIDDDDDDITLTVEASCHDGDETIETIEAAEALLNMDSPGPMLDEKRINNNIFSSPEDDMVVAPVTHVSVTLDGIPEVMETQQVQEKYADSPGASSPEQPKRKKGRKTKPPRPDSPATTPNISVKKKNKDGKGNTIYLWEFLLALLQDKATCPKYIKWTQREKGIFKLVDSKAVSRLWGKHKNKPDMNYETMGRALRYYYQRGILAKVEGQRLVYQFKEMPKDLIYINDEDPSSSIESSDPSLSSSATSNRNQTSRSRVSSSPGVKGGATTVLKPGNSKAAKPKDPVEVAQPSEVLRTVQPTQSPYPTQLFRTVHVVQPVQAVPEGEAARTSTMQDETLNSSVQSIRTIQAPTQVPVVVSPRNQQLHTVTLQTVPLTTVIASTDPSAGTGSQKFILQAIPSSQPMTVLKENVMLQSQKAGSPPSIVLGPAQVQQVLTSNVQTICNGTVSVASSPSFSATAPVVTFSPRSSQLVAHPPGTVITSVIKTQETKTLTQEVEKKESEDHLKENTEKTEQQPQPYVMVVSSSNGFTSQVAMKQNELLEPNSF
# How it was run: as §1
# EHF = biological target: T5, EHF (Homo sapiens, UniProt Q9NZC4 1-300); conditions: protein: recombinant; tags: N-terminal GST; dsDNA, one strand shown
# T5 sequence: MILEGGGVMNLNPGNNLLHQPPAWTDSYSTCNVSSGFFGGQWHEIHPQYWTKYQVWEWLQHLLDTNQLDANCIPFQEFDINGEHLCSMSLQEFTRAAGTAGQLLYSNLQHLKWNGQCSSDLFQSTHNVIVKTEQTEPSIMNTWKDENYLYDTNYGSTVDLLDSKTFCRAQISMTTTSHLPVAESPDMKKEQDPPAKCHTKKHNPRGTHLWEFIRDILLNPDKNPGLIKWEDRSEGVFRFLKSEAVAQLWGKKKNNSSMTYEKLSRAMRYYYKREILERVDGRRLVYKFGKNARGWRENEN
# How it was run: as §1
# SPI1 = SPI1 (Homo sapiens, UniProt P17947 1-270); conditions: protein: recombinant; tags: N-terminal GST; dsDNA, one strand shown
# How it was run: as §1
# SPIB = SPIB (Homo sapiens, UniProt Q01892 1-262); conditions: protein: recombinant; tags: N-terminal GST; dsDNA, one strand shown
# Sequence of SPIB (Q01892 whole entry): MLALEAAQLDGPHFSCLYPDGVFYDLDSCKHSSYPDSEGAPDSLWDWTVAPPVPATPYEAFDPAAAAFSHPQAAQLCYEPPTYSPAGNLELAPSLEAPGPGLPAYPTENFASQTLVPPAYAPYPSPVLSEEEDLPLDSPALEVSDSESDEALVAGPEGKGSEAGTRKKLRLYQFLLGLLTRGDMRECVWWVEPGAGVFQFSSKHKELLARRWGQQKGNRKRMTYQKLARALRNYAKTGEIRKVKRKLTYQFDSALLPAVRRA
# How it was run: as §1
# ELK3 = biological target: T6, ELK3 (Homo sapiens, UniProt P41970 1-407); conditions: protein: recombinant; tags: N-terminal GST; dsDNA, one strand shown
# T6 sequence: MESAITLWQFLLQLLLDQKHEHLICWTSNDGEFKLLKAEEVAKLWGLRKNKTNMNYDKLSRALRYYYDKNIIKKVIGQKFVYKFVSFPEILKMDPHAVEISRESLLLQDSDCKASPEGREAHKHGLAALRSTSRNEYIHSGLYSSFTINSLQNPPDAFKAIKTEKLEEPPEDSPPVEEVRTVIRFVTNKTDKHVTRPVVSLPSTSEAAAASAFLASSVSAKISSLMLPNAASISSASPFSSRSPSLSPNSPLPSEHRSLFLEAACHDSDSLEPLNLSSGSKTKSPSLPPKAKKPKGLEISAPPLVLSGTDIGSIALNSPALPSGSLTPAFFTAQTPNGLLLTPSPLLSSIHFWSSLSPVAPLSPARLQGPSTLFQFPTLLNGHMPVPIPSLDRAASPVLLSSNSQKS
# How it was run: as §1
# FEV = biological target: T7, FEV (Homo sapiens, UniProt Q99581 1-238); conditions: protein: recombinant; tags: N-terminal GST; dsDNA, one strand shown
# T7 sequence: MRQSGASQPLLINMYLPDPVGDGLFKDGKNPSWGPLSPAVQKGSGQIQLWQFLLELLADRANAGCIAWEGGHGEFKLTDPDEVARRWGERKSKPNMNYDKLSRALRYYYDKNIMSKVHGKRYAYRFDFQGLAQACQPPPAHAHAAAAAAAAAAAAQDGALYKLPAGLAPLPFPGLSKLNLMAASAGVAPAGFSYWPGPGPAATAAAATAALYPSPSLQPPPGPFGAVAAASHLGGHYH
# How it was run: as §1
# ETV5 = ETV5 (Homo sapiens, UniProt P41161 1-510); conditions: protein: recombinant; tags: N-terminal GST; dsDNA, one strand shown
# Sequence of ETV5 (P41161 whole entry): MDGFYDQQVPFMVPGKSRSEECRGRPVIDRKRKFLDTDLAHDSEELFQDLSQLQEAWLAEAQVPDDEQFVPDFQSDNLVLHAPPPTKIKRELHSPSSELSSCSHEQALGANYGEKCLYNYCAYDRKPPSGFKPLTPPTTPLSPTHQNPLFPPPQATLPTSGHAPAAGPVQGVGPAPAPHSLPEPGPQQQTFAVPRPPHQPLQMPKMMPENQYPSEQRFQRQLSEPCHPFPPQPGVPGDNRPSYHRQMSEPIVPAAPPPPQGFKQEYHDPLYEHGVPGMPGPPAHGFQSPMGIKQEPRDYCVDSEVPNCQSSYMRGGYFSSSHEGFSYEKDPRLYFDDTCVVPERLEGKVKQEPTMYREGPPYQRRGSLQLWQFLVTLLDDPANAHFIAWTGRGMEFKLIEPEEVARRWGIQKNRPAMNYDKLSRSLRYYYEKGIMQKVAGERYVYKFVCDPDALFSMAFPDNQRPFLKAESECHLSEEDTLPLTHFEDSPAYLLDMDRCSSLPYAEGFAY
# How it was run: as §1
# HSF1 = HSF1 (Homo sapiens, UniProt Q00613 1-529); conditions: protein: recombinant; tags: N-terminal GST; chain copies: 3; dsDNA, one strand shown
# Sequence of HSF1 (Q00613 whole entry): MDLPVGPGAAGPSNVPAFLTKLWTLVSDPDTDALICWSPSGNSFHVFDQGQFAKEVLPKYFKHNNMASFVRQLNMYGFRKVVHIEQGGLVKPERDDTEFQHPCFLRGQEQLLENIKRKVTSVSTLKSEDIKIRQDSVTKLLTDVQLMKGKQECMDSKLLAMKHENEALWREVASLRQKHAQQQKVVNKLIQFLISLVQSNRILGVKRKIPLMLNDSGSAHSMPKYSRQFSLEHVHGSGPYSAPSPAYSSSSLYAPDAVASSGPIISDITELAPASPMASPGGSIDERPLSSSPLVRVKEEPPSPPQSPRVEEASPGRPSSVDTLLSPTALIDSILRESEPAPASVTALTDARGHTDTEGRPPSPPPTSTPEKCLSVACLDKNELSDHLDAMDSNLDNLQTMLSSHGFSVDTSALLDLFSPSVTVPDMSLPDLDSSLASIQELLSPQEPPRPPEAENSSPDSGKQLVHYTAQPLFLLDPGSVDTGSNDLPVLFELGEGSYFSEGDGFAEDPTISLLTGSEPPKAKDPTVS
# How it was run: as §1
# SPIC = biological target: T8, SPIC (Homo sapiens, UniProt Q8N5J4 1-248); conditions: protein: recombinant; tags: N-terminal GST; dsDNA, one strand shown
# T8 sequence: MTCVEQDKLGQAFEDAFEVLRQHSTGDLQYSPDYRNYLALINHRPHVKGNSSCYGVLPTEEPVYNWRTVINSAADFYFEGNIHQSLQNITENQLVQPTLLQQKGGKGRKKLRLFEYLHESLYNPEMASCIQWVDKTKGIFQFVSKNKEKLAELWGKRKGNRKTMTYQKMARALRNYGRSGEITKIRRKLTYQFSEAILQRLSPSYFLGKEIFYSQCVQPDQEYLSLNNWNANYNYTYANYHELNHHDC
# How it was run: as §1
# ELF4 = ELF4 (Homo sapiens, UniProt Q99607 1-663); conditions: protein: recombinant; tags: N-terminal GST; dsDNA, one strand shown
# Sequence of ELF4 (Q99607 whole entry): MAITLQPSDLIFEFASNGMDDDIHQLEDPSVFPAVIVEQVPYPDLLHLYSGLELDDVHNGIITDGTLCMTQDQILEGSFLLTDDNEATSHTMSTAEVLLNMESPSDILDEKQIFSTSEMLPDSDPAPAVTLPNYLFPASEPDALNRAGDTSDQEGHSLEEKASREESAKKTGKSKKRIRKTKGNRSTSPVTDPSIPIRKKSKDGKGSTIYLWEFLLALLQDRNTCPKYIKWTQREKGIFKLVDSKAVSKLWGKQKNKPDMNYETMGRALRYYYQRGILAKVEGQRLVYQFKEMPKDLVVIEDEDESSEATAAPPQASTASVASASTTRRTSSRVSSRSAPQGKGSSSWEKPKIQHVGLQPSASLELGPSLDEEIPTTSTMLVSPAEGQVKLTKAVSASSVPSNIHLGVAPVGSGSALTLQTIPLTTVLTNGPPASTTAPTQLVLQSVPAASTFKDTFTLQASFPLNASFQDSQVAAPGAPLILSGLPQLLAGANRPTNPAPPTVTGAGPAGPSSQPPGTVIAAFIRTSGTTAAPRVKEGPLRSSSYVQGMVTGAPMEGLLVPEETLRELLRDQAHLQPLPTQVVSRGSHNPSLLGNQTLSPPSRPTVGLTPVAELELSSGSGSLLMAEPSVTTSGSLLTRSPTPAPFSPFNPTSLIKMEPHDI
# How it was run: as §1
# ELK4 = biological target: T9, ELK4 (Homo sapiens, UniProt P28324-2 1-405); conditions: protein: recombinant; tags: N-terminal GST; dsDNA, one strand shown
# T9 sequence: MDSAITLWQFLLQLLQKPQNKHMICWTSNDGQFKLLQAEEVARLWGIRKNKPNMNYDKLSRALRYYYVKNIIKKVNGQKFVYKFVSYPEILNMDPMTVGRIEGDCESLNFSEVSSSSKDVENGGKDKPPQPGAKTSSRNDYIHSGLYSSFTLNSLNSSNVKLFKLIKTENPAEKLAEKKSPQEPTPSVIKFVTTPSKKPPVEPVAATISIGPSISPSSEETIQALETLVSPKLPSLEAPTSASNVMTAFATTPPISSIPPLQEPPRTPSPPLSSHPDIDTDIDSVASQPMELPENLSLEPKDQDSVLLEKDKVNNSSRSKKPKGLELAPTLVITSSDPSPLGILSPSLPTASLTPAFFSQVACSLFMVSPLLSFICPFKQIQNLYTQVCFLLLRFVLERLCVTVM
# How it was run: as §1
# ETV2 = biological target: T10, ETV2 (Homo sapiens, UniProt O00321 1-342); conditions: protein: recombinant; tags: N-terminal GST; dsDNA, one strand shown
# T10 sequence: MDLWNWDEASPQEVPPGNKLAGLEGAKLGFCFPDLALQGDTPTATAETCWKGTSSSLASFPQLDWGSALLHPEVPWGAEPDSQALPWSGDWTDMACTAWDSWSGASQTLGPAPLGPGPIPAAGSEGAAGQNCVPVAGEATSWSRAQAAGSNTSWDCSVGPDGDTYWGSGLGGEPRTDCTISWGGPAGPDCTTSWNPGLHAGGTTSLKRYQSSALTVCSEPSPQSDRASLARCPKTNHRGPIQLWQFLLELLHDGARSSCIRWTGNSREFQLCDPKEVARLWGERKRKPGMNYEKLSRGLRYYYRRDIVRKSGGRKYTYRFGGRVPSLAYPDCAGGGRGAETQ
# How it was run: as §1
# ELF3 = biological target: T11, ELF3 (Homo sapiens, UniProt P78545 1-371); conditions: protein: recombinant; tags: N-terminal GST; dsDNA, one strand shown
# T11 sequence: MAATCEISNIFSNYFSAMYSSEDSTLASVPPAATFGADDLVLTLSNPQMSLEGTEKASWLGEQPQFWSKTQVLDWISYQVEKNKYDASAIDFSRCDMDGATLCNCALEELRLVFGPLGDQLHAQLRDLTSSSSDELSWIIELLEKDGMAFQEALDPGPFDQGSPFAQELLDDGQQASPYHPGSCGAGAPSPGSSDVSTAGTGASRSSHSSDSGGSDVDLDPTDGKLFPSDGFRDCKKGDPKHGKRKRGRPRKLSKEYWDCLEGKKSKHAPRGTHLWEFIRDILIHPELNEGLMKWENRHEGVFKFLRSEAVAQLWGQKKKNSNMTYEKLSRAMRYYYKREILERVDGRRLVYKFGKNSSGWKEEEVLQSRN
# How it was run: as §1
# CRX = CRX (Homo sapiens, UniProt O43186 1-299); conditions: protein: recombinant; tags: N-terminal GST; dsDNA, one strand shown
# Sequence of CRX (O43186 whole entry): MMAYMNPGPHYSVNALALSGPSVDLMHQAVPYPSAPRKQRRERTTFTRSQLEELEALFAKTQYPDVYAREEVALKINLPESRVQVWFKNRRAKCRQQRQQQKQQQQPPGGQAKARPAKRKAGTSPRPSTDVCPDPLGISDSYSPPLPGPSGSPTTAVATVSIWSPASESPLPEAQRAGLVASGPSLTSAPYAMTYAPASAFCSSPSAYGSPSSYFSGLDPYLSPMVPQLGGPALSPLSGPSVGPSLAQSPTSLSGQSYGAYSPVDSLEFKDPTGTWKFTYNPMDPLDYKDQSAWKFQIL
# How it was run: as §1
# ETV1 = ETV1 (Homo sapiens, UniProt P50549 1-477); conditions: protein: recombinant; tags: N-terminal GST; dsDNA, one strand shown
# Sequence of ETV1 (P50549 whole entry): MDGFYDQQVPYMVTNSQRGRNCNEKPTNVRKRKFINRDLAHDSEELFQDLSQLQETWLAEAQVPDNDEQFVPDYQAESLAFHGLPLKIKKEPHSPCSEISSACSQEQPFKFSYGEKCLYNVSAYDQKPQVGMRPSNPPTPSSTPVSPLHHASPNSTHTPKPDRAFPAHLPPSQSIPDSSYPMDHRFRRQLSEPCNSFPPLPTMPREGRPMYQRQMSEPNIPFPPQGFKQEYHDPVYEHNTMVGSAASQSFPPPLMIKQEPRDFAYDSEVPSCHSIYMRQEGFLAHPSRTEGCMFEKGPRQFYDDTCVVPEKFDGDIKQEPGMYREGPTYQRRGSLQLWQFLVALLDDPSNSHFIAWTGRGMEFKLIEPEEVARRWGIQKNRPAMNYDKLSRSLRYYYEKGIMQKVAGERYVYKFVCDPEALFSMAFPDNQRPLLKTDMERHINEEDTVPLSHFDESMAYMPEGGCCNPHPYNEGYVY
# How it was run: as §1
sequence,measurement,setting,value
TCATAT,binding signal,FLI1,"1.21 fold enrichment (6-mer frequency, TF over GST control)"
same,binding signal,ELK1,"1.2 fold enrichment (6-mer frequency, TF over GST control)"
same,binding signal,GABPA,"1.26 fold enrichment (6-mer frequency, TF over GST control)"
same,binding signal,ERG,"1.2 fold enrichment (6-mer frequency, TF over GST control)"
same,binding signal,ELF1,"1.29 fold enrichment (6-mer frequency, TF over GST control)"
same,binding signal,EHF,"1.24 fold enrichment (6-mer frequency, TF over GST control)"
same,binding signal,SPI1,"1.18 fold enrichment (6-mer frequency, TF over GST control)"
same,binding signal,SPIB,"1.4 fold enrichment (6-mer frequency, TF over GST control)"
same,binding signal,ELK3,"1.17 fold enrichment (6-mer frequency, TF over GST control)"
same,binding signal,FEV,"1.24 fold enrichment (6-mer frequency, TF over GST control)"
same,binding signal,ETV5,"1.23 fold enrichment (6-mer frequency, TF over GST control)"
same,binding signal,HSF1,"1.15 fold enrichment (6-mer frequency, TF over GST control)"
same,binding signal,SPIC,"1.13 fold enrichment (6-mer frequency, TF over GST control)"
same,binding signal,ELF4,"1.28 fold enrichment (6-mer frequency, TF over GST control)"
same,binding signal,ELK4,"1.23 fold enrichment (6-mer frequency, TF over GST control)"
same,binding signal,ETV2,"1.29 fold enrichment (6-mer frequency, TF over GST control)"
same,binding signal,ELF3,"1.23 fold enrichment (6-mer frequency, TF over GST control)"
same,binding signal,CRX,"1.22 fold enrichment (6-mer frequency, TF over GST control)"
same,binding signal,ETV1,"1.35 fold enrichment (6-mer frequency, TF over GST control)"

# From publication PMC7862700, “An all-to-all approach to the identification of sequence-specific readers for epigenetic DNA modifications on cytosine”
